Cycloheximide cs – Cycloheximide Counterscreen for Small Molecule Inhibitors of Shiga Toxin. AID 2314, 2010. 300,000 tested, 12% active. max response, %. cell reporter, cycloheximide protein synthesis inhibition counterscreen; in the data active = max response mostly above about 13%, no sharp cut-off; inactive = mostly below about 14%; also: read at 38.3 µM for the half of the compounds with a filed dose; 0% is about no effect
FMDV inh – High Throughput Screening for Foot and Mouth Disease Virus Antivirals | Potency, µM (series often up to 57.9 µM), for the others: at the top dose activity change, negative = inhibition, usual class: inhibitors | 410,000 tested, 1.2% active | FMDV antiviral cell-based qHTS | AID 1159524, 2015; calls by dose curve; tested in HEK293T cells; also: read-out not given here; potency is read from the fitted curve at half-maximal effect; % is scaled to controls: 0 for no effect and ±100 for the full control effect; nearly all actives have a fitted effect of over 45% in size
Sm TGR block – qHTS Assay for the Inhibitors of Schistosoma Mansoni Peroxiredoxins | purified TGR, DTNB reduction, TNB absorbance 405 nm | Potency, µM (highest dose often 114 µM), inactives show top-dose activity change, negative = inhibition, hits mostly inhibitors | 360,000 tested, 3% active | AID 485364, 2010; active = well fitted inhibition curve with a large enough effect; inconclusive = small, poorly fitted or top-dose-only effect; inactive = no such curve, though single readings can be large or run the other way; also: potency is read from the fitted curve at half-maximal effect; % is scaled to controls: 0 for no effect and ±100 for the full control effect; nearly all actives have a fitted effect of over 60% in size
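First, TGR (20 nM dispensed) and NADPH were mixed with compound. Second, a 15 min room-temperature incubation followed. Third, further NADPH and then DTNB were added to start the reaction. Finally, TNB absorbance was monitored kinetically.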
Shiga inhibitor – A qHTS for Small Molecule Inhibitors of Shiga Toxin; Vero cells, Shiga toxin protein synthesis inhibition reporter; inhibition, % at 38.7 µM; 290,000 tested, 9.2% active; in the data active = inhibition mostly above about 28%, no sharp cut-off; inactive = mostly below about 43%; also: 0% is about no effect
The depositor's hits bear a star; ? = inconclusive; / = no result shown; + = active, no number. This is a sample that favours compounds with a hit; in the whole collection about 12% have one here.

SMILES	Cycloheximide cs	FMDV inh	Sm TGR block	Shiga inhibitor
CCc1nnc2c3cnn(-c4ccccc4)c3ncn12	28*	35%	10%	67*
O=C(Cc1ccccc1)NCCC1=CCCCC1	-1	4%	0%	13
Cc1cc(C(=O)OCC(=O)N2CC(C)CC(C)C2)c(C)o1 (configuration not stated)	-9	0%	25µM*	-8
Cn1c(SCC2CCCO2)nnc1C1CCN(Cc2ccco2)CC1 (configuration not stated)	/	-2%	/	/
O=C(N/N=C/c1ccc([N+](=O)[O-])cc1)c1cc(-c2ccc3c(c2)OCO3)n[nH]1	-2	-16%	-2%	9
Cc1cc(C)c(NC(=O)Nc2ccccc2)c(Cl)c1	7	-1%	-1%	23
COc1ccc(NC(=O)Nc2nnc(N3CCCC3)s2)cc1	/	26%	3%	/
COc1ccc2nc(NC(=O)c3ccccc3[N+](=O)[O-])sc2c1	40*	41%	15%	71*
CC1=CC2/C=C(\C)CCC(O)C(O)/C=C/C(=O)C23C(=O)NC(CC(C)C)C3C1C (configuration not stated)	-6	6.3µM*	4µM*	-29
Cc1cc(C)cc(C(=O)O/N=C(\N)c2ccc(Br)cc2)c1	12	21%	8%	16
O=S(=O)(Cc1ccccc1)N1CCN(Cc2ccc(Br)cc2)CC1	35*	-28%	-28%	31*
COCCn1c(C)cc(O)c(C(c2ccccc2)N2CCN(c3ccccc3F)CC2)c1=O (configuration not stated)	/	-18%	7.1µM*	/
Cc1nn(-c2ccccc2)c2c1C(c1ccco1)C(C#N)=C(N)O2 (configuration not stated)	40*	31%	?	55*
CCCCc1nc2cc(C(=O)NC(C)c3cnn(C)c3)ccc2o1 (configuration not stated)	34*	56%	-20%	66*
COC(=O)c1c(NC(=O)Cc2coc3ccc(C(C)C)cc23)sc2c1CCC2	/	-16%	-3%	/
CCC(C)NC(=O)c1ccc2c(Cl)c3c(nc2c1)CCC3 (configuration not stated)	28*	37%	-6%	53*
COc1ccc(CCNC(=O)c2ccc3nc(-c4ccco4)c(-c4ccco4)nc3c2)cc1OC	6	16µM*	3.2µM*	-17
O=S(=O)(c1ccc(Br)cc1)c1nc(-c2ccco2)oc1SCc1ccccc1Cl	/	-5%	-8%	/
O=C1COc2ccc(C(=O)CCl)cc2N1	-2	25µM*	3.5µM*	11
O=C(NC1CCCC1)C(c1ccc(F)cc1)N(Cc1ccccc1Cl)C(=O)CCl (configuration not stated)	-1	28µM*	?	-4
O=C(NCCSc1ccccn1)c1ccc(Cl)cc1	12	-28%	-6%	63*
Cc1ccccc1CN1C(=O)c2ccccc2Sc2ccc(C(=O)NCCc3ccccc3)cc21	/	-1%	9%	/
CCOc1ccccc1CNC(=O)CCCn1c(=O)c2cccn2c2ccc(F)cc21	/	?	-4%	/
COc1ccc(OC)c(Nc2ncc3c(n2)CCN(Cc2cc(OC)c(OC)c(OC)c2)C3)c1	/	-24%	2%	/
Cc1c(C=O)c2cc(OCc3ccccc3)ccc2n1C	39*	32%	2%	70*
SMILES	Cycloheximide cs	FMDV inh	Sm TGR block	Shiga inhibitor
CCN1CCN(c2cc(C)c3cc(NC(=O)c4cccs4)ccc3n2)CC1	21*	15%	1%	86
COc1cccc(/C=N/n2c(N)nc3ccccc32)c1OC	25*	/	7%	37
COc1ccccc1C/C(N)=N/OC(=O)c1cccc([N+](=O)[O-])c1C	15*	-14%	-13%	21
COc1cccc(Nc2ccc(N3CCCCC3)cc2)c1OC	/	26%	?	/
O=C(CCl)N1CCN(S(=O)(=O)c2ccc3c(c2)OCCCO3)CC1	/	25µM*	16µM*	/
O=C1CSC(=S)N1/N=C/c1ccc(Cl)c([N+](=O)[O-])c1	12	/	22µM*	8
Cc1ccc2c(=O)cc(C(=O)Nc3ccc(S(=O)(=O)N(C)Cc4ccccc4)cc3)oc2c1	/	-26%	0%	/
O=C(NCc1ccccc1)c1cc(-c2ccco2)on1	34*	76%	-21%	65*
Cc1ccc(C(=O)Oc2ccc(C(=O)COC(=O)C3CC(=O)N(Cc4ccco4)C3)cc2)cc1 (configuration not stated)	29*	43%	?	68*
Cc1ccc(Nc2nc(C(N)=O)c(NC(=O)c3ccccc3Br)s2)cc1	/	5%	1%	/
c1csc(-c2noc(COc3ccc4c(c3)CCCC4)n2)c1	41*	40%	-13%	89*
Cc1ccc(N(CC(=O)NCCc2ccccc2)S(=O)(=O)N(C)C)cc1	/	-15%	-3%	/
Cc1nc2c(-c3ccccc3)c(C)nn2c(C)c1CCC(=O)Nc1ccccc1F	/	?	6%	/
CCn1c(CCCOc2ccc(Cl)cc2Cl)n[nH]c1=S	21*	6%	0%	57*
Cc1ccc(C2C=C(c3ccccc3)Nc3ncnn32)cc1 (configuration not stated)	/	-9%	/	/
COC(=O)c1cc(OC)c(OC)cc1NC(=O)c1ccc(Br)o1	/	0%	/	/
CCOc1ccccc1C1Nc2ccccc2-c2nnc(SCc3ccccc3)nc2O1 (configuration not stated)	/	1%	2%	/
O=C(CCl)Nc1sccc1C(=O)c1ccccc1	/	20µM*	/	/
Fc1cccc(Nc2c3c(nc4ccccc24)CCC3)c1	-3	-14%	-14%	-10
COc1ccc(C)cc1NC(=O)c1c(C(=O)Nc2cccc(C)c2C)sc2nc(C)cc(=O)n12	/	2%	-35%	/
COCCNC(=O)/C(C#N)=C/c1ccccc1Br	13	-14%	-10%	12
COc1ccccc1OCc1ccc(C(=O)Nc2ccc(C)c(C)c2)o1	/	-10%	-21%	/
O=C(NCC(c1cccs1)N1CCOCC1)c1cc([N+](=O)[O-])cc([N+](=O)[O-])c1 (configuration not stated)	18*	-16%	-3%	2
Cn1ncc([N+](=O)[O-])c1C(=O)Nc1ccc(C2CCCCC2)cc1	26*	2%	8%	59
O=S(=O)(c1ccc2[nH]c3c(c2c1)CCCC3)N1CCN(c2cccc(C(F)(F)F)c2)CC1	/	-16%	3%	/
SMILES	Cycloheximide cs	FMDV inh	Sm TGR block	Shiga inhibitor
Cc1ccc2nc(-c3ccc(SCC(=O)N4CCc5ccccc54)nc3)[nH]c2c1	56*	10%	-5%	121*
COc1ccccc1C(=O)O/N=C(\N)c1ccccn1	22*	-17%	-4%	34
COc1ccccc1NC(=O)C(CC=C(Cl)Cl)C(C)=O (configuration not stated)	6	-14%	35µM*	-3
COc1cc(OC)c2ccc(=O)oc2c1C(CC(=O)N1CCOCC1)c1ccc(N(C)C)cc1 (configuration not stated)	-4	4%	-16%	-15
c1ccc2[nH]c(SCc3cscn3)nc2c1	35*	54%	-3%	65*
COc1cccc2c1ncc1c(-c3ccc(C)cc3)nn(-c3cccc([N+](=O)[O-])c3)c12	/	-6%	-5%	/
CC(Oc1ccc(Cl)cc1)C(=O)Nc1ccc(S(=O)(=O)Nc2nccs2)cc1 (configuration not stated)	-4	42%	8%	-8

High-throughput results (PubChem)
